Rows were chosen to be rich in hits. Some 7.3% of all compounds tested hit in one or more screens of this group.
NPC1 prom act = qHTS Assay for NPC1 Promoter Activators; Huh7 NPC1 promoter luciferase reporter, 24 h; AID 485313, 2010; hit rate 2.4% among 320,000; Potency, µM (top dose mostly 9.22 µM), actives largely listed as activators; further: nearly all actives have a fitted effect of over 60% in size
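Luciferase expression driven by the NPC1 promoter was measured in stably transfected Huh7 cells after a 24 h compound incubation, using a luciferase reagent and a luminescence read.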
SMN2 splice enh = qHTS Assay for Enhancers of SMN2 Splice Variant Expression; HEK293 SMN2-luciferase splicing reporter, luminescence, 30-36 h; Potency, µM (highest dose often 46.1 µM), most hits filed as activators; hit rate 2.8% among 210,000; AID 1458, 2008; further: nearly all actives have a fitted effect of over 55% in size
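qHTS luciferase splicing reporter: luminescence rises when SMN2 exon 7 is included in transfected HEK293 cells. Compound exposure lasted 30-36 h at 37C, with 4.5 mM final sodium butyrate as control, followed by a ONE-Glo read.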
FLuc counter = qHTS profiling assay for firefly luciferase inhibitor/activator using purifed enzyme and Km concentrations of substrates (counterscreen for miR-21 project). Potency, µM (doses to about 57.5 µM), hits mostly inhibitors. hit rate 6.9% among 360,000. purified FLuc, Km substrates, luminescence inhibition. Luciferin 4-monooxygenase (Photinus pyralis), P08659. AID 588342, 2011; further: nearly all actives have a fitted effect of over 55% in size
Target sequence (P08659 whole entry, looked up): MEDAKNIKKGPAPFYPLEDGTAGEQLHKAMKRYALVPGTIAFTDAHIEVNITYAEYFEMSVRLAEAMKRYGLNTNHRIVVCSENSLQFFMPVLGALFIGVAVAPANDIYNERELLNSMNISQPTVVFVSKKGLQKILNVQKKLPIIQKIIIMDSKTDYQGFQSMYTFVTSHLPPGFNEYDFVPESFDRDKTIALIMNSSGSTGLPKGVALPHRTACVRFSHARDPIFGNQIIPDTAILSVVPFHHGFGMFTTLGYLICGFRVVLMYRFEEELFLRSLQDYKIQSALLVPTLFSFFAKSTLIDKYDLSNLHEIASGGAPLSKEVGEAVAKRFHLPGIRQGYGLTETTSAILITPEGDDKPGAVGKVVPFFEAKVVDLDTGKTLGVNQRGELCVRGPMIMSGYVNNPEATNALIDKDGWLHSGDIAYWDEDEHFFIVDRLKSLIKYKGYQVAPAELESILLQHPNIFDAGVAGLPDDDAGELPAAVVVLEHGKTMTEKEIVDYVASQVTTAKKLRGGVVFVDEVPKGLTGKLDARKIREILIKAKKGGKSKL
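Purified P. pyralis luciferase, 10 nM final, with Km-level 10 uM D-luciferin and 10 uM ATP in 50 mM Tris acetate pH 7.5, 10 mM Mg acetate, 0.01% Tween-20, 0.05% BSA; 6-point qHTS titration about 60 µM downward; luminescence read.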
KinaseGlo FLuc = Counterscreen for Luciferase (Kinase-Glo TM) Inhibition; hit rate 0.28% among 200,000; Kinase-Glo luciferase, ATP luminescence, 8 min; Potency, µM (doses to about 38.3 µM), hits mostly inhibitors; further: nearly all actives have a fitted effect of over 60% in size
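Compounds were added to a substrate mix at pH 7.2 (50 mM imidazole, 10 uM ATP, within the enzyme's linear range), followed by Kinase-Glo detection reagent; luminescence was measured after 8 minutes at ambient temperature.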
Rab9 prom act = qHTS Assay for Rab9 Promoter Activators; Huh7 Rab9 promoter-luciferase reporter, luminescence, 24 h; Potency, µM (series often up to 9.22 µM), actives largely listed as activators; hit rate 2.8% among 320,000; further: nearly all actives have a fitted effect of over 60% in size
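Promoter activation is measured as luciferase luminescence in Huh7 cells stably transfected with a Rab9 promoter–luciferase construct, following 24 h compound exposure at 37 °C and 10 min reagent incubation at ambient temperature.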
ELG1 genotoxic = qHTS screen for small molecules that induce genotoxicity in human embryonic kidney (HEK293T) cells expressing luciferase-tagged ELG1. Potency, µM (top dose mostly 46 µM), actives largely listed as activators. HEK293T ELG1-luciferase reporter, luminescence, 16 h. hit rate 1.3% among 330,000. AID 504466, 2011; further: nearly all actives have a fitted effect of over 60% in size
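DMSO vehicle served as control against compound-treated ELG1-luciferase HEK293T cells; exposure lasted 16 hr at 37 °C and 5% CO2, followed by ONE-Glo luminescence detection after 30 min.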
Numbers stand for hits; i = inactive; ? = inconclusive; nt = no result shown; [ ] = dose if it differs, or a comment. The call rests on the fitted dose curve; in most records, active means well fitted curve in the direction sought with a large enough effect; inconclusive means small, poorly fitted or top-dose-only effect, or another doubt; inactive means no such curve, though single readings can be large; an effect the other way counts as inactive or inconclusive.

SMILES	NPC1 prom act	SMN2 splice enh	FLuc counter	KinaseGlo FLuc	Rab9 prom act	ELG1 genotoxic
C=CCC1(CC=C)CCCN1C(=O)c1cc(COc2ccc(C)nc2)on1	i	nt	19µM	nt	i	i
Cn1c(-c2ccc3nc(N)sc3c2)nc2cc(N)ccc21	?	i	21µM	i	i	?
Cc1ccccc1N(C(=O)CCC(=O)Nc1ccccn1)C(C(=O)NC(C)C)c1ccc(O)cc1 (stereo not drawn)	i	i	i	i	i	i
CC(C)(C)S(=O)(=O)c1cnc(-c2ccc(Cl)cc2)nc1N	2.5µM	nt	?	nt	2.2µM	i
NS(=O)(=O)c1ccc(CCNC(=O)COC(=O)CCc2ccccc2)cc1	i	i	i	i	i	i
Fc1cccc(NCc2cn3ccccc3n2)c1	1.8µM	2.5µM	9.5µM	?	0.79µM	2.3µM
Cc1nn(-c2ccc(N3CCCCC3)nn2)c(C)c1CCC(=O)Nc1cc(F)ccc1F	?	nt	4.78µM	nt	?	i
COc1cccc(/C=C2\Oc3cc(OCC(=O)N4CCC[C@H]4C(=O)O)ccc3C2=O)c1	i	nt	2.7µM	nt	i	i
CCOC(=O)C1CCCN(S(=O)(=O)c2cc(C(=O)OC)n(C)c2)C1 (stereo not drawn)	i	nt	i	nt	i	i
OC(Cc1nc2ccccc2[nH]1)c1ccccc1Cl (stereo not drawn)	i	i	24µM	i	i	i
CC(C)Oc1ccc(C(=O)Nc2nc3c(s2)CC(C(C)(C)C)CC3)cc1 (stereo not drawn)	nt	nt	i	nt	nt	nt
CCN(Cc1ccncc1)C(=O)CCc1nnc(CCC2CCCCC2)o1	i	nt	i	i	i	i
CC(=O)N(C)C1=C(O)c2ccccc2C(=O)C1=O	i	i	i	i	i	i
COc1cc(NC(=S)N2CCN(C(=O)c3ccco3)CC2)c(OC)cc1Cl	i	i	i	i	i	i
Cc1ccc(C2NC(=O)c3ccccc3N2)s1 (stereo not drawn)	i	10µM	?	i	i	18µM
Nc1c(C(=O)Nc2ccc(C(F)(F)F)cc2)sc2nc(-c3cccs3)ccc12	nt	i	i	nt	nt	nt
Cc1nc2cc(C(=O)O)ccc2n1-c1ccccc1	i	i	i	i	i	i
Cc1cccc(NC(=O)Nc2ccccn2)c1C	?	nt	9.5µM	nt	4µM	i
COc1ccc(C2=CC(c3ccc(C)cc3)n3nnnc3N2)cc1 (stereo not drawn)	i	i	i	i	i	i
COc1cccc(NC(=O)Nc2cccn(Cc3ccccc3)c2=O)c1	i	i	17µM	i	i	i
O=C(CC(c1cccs1)S(=O)(=O)c1ccccc1)c1ccc(F)cc1 (stereo not drawn)	i	i	3.4µM	i	i	i
COc1cc(/C=C(\C#N)c2nc3ccccc3[nH]2)cc(Br)c1OCc1ccccc1	i	i	i	i	i	i
CCc1ccc(NC(=O)Nc2ccon2)cc1	2.2µM	nt	7.6µM	nt	2.5µM	?
Cc1ccc(-n2ncc3c(NCc4ccccc4)ncnc32)cc1	3.55µM	nt	i	nt	?	4.61µM
COc1ccc(/C=C2\SC(=S)N(CCCC(=O)Nc3cccc(C(=O)O)c3)C2=O)cc1OC	i	nt	i	nt	i	i
SMILES	NPC1 prom act	SMN2 splice enh	FLuc counter	KinaseGlo FLuc	Rab9 prom act	ELG1 genotoxic
O=C(NCCc1ccccc1Cl)c1ccc2c(c1)nc1n2CCOC1	nt	nt	4.8µM	nt	nt	nt
Nc1ccc(C(=O)OCCCc2nc3cc4ccccc4cc3[nH]2)cc1	i	nt	15µM	nt	i	i
CC(=O)N1CCc2cc(CNS(=O)(=O)c3ccc(C(C)(C)C)cc3)ccc21	nt	nt	i	nt	nt	nt
O=C(N/C(=C/c1ccc2c(c1)OCO2)C(=O)N1CCOCC1)c1cccs1	i	i	i	i	i	i
Cc1cc(/C=C2/NC(=O)N(Cc3ccccc3F)C2=O)c(C)n1C(C)C	i	i	?	i	i	i
CCNC(=O)COC(=O)c1cc(C)nc2ccccc12	i	i	i	i	i	i
O=C(/C(=N\O)n1cncn1)c1ccc(Cl)cc1Cl	i	i	?	i	i	i
OCc1ccccc1OCCOc1ccc(Cl)c2cccnc12	i	i	19µM	i	i	?
COc1ccc(/C=C2\SC(=O)N(CC(=O)NCCCn3ccnc3)C2=O)cc1	i	nt	9.53µM	nt	i	i
CCOC(=O)c1c[nH]c2ccc3ccccc3c2c1=O	i	nt	?	nt	i	i
CC(C)(C)c1ccc(NC(=O)COC(=O)C2CCCC2)cc1	i	nt	11µM	nt	i	i
COc1cccc(NC(=O)C2CCC2)c1	i	nt	i	nt	i	i
COc1ccc(/C=N/NC(=O)c2cccc(NC(C)=O)c2)c(OC)c1	i	i	i	i	i	i
COc1ccc(-c2csc(N(CCCN(C)C)C(=O)c3ccccc3C)n2)cc1	i	nt	i	nt	0.28µM	i
Cc1ccsc1/C=N/NC(=O)c1ccc2c(c1)OCCO2	0.631µM	nt	0.953µM	nt	0.355µM	1.64µM
Cc1cnc(NC(=O)c2ccc3ncsc3c2)s1	1.3µM	nt	3µM	nt	0.71µM	?
Cc1ccc(SCc2nc(-c3ccncc3)no2)cc1	i	i	i[2.3 µM]	i	i	i
O=C(NC1CCCCCC1)C1CCN(S(=O)(=O)c2ccc(F)cc2)CC1	i	i	i	i	i	i
O=[N+]([O-])c1ccc(O)c(C2=NNC(c3ccccc3F)C2)c1 (stereo not drawn)	1µM	nt	3.38µM	nt	0.316µM	i
CCOc1ccc(CNc2ccc(N3CCN(Cc4ccccc4)CC3)cc2)cc1	i	nt	i	nt	i	i
Oc1ccc2ccccc2c1N=Nc1ccccc1F	?	nt	17µM	nt	i	i
Cc1nc2cc(OCc3cc(C(=O)NC(C)c4cn(C)nc4C)no3)ccc2s1 (stereo not drawn)	i	nt	i	nt	i	i
Cc1c(CCNC(=O)Cc2ccccc2)sc2nc(-c3ccc(F)cc3)nn12	nt	nt	i	nt	nt	nt
Nc1nn(-c2cccc(F)n2)cc1-c1ccc(Cl)cc1	2.5µM	18µM	0.95µM	i	0.45µM	1.2µM
NC(=O)COC(=O)c1cc(-c2ccco2)nc2ccccc12	i	nt	?	nt	i	i
SMILES	NPC1 prom act	SMN2 splice enh	FLuc counter	KinaseGlo FLuc	Rab9 prom act	ELG1 genotoxic
C=CCn1c(SCC(=O)NC2CCS(=O)(=O)C2)nnc1-c1ccc(Cl)cc1 (stereo not drawn)	i	nt	i	nt	i	i
O=C(Nc1ncc(Cc2cccc(Cl)c2)s1)c1ccc([N+](=O)[O-])cc1	i	i	i	i	i	i
CN(C)c1ccc(/C=C2\CCCc3c2nc2ccccc2c3C(=O)O)cc1	2.5µM	nt	4.3µM	nt	0.89µM	12µM
CCOC(=O)CC(=O)CSc1nc2c(cc1C#N)CCCCC2	i	?	9.53µM	i	?	7.08µM
CC(C)NC(=O)NC(=O)COC(=O)/C=C/c1ccc2c(c1)OCO2	i	nt	i	nt	i	i
O=C(N/N=C/c1cccc([N+](=O)[O-])c1)c1cccs1	?	13µM	8.5µM	i	?	?

Assay outcomes (PubChem)
